Measurements taken from PubChem BioAssay (NCATS).
Where “and” joins values, the source holds several entries; their conditions need not be identical. Equal entries are not always repeated. Values without a mark were called inactive. Inconclusive results are not listed. A call without a number means that no potency is given here. The source holds several records for some structures; these can differ, active in one and inactive in another. Calls of active or inactive are those of the source. Unless noted, calls follow the shape of the dose curve; as a rule, active = well fitted curve in the direction sought with a large enough effect; inconclusive = small, poorly fitted or top-dose-only effect, or another doubt; inactive = no such curve, though single readings can be large; an effect the other way counts as inactive or inconclusive.

What was measured:
[1] = Drug repurposing screens with cells derived from glioblastoma tumor samples (AID 1345199); conditions: GBM patient neurospheres viability, ATP luminescence, 48 h; also: nearly all actives have a fitted effect of over 40% in size; also: potency is read from the fitted curve at half-maximal effect
Method in brief: (§1)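 Four patient lines of CD133+ GBM neurospheres were screened at several concentrations; hits were retested in those lines plus three slower-growing GBM lines, using 48-hour treatment and ATP-based viability.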

astro = control astrocytes; experiment: as above; conditions: viability, ATP luminescence, 48 h; series mostly up to 45.9 µM
Method in brief: as §1

Es-2 = experiment: Primary qHTS to identify gynecologic anti-cancer compounds using libraries of approved drugs and bioactive compounds (AID 1345084); conditions: Gynecologic cancer cell panel viability, ATPlite luminescence, 48 h; series mostly up to 57.5 µM; also: nearly all actives have a fitted effect of over 55% in size; also: potency is read from the fitted curve at half-maximal effect
Method in brief: (§2)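 Cytotoxicity screen measuring ATP content by luciferase luminescence. Each compound is applied at five concentrations for 48 h at 37 C with 5% CO2.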

Hek293T = experiment: as above; conditions: Gynecologic cancer cell panel viability, ATPlite luminescence, 48 h, control line for the selectivity index; series mostly up to 57.5 µM
Method in brief: as §2

JEG-3 = experiment: as above; conditions: Gynecologic cancer cell panel viability, ATPlite luminescence, 48 h; series mostly up to 57.5 µM
Method in brief: as §2

PA-1 = experiment: as above; conditions: Gynecologic cancer cell panel viability, ATPlite luminescence, 48 h; series mostly up to 57.5 µM
Method in brief: as §2

SKOV3 = experiment: as above; conditions: Gynecologic cancer cell panel viability, ATPlite luminescence, 48 h; series mostly up to 57.5 µM
Method in brief: as §2

Tov-21-G = experiment: as above; conditions: Gynecologic cancer cell panel viability, ATPlite luminescence, 48 h; series mostly up to 57.5 µM
Method in brief: as §2

Tov112D = experiment: as above; conditions: Gynecologic cancer cell panel viability, ATPlite luminescence, 48 h; series mostly up to 57.5 µM
Method in brief: as §2

HeLa = experiment: as above; conditions: Gynecologic cancer cell panel viability, ATPlite luminescence, 48 h; series mostly up to 57.5 µM
Method in brief: as §2

OV90 = experiment: as above; conditions: Gynecologic cancer cell panel viability, ATPlite luminescence, 48 h; series mostly up to 57.5 µM
Method in brief: as §2

[2] = molecular target: Nuclear receptor subfamily 1 group I member 2 (Rattus norvegicus) (UniProt Q9R1A7); experiment: qHTS assay for small molecule activators of the rat pregnane X receptor (rPXR) signaling pathway (AID 651751; call rule not given here); conditions: rPXR reporter cells, luciferase (One-Glo), 24 h
[3] = qHTS assay for small molecule activators of the human pregnane X receptor (PXR) signaling pathway (AID 720659; call rule not given here); conditions: DPX-2 HepG2 CYP3A4-luciferase, 24 h; series mostly up to 92.3 µM
[4] = at 45.9 µM (top of the series), tumour line B
[5] = at 45.9 µM (top of the series), tumour line D
[6] = at 46 µM (top of the series), tumour line A

Sequence of Nuclear receptor subfamily 1 group I member 2 (Rattus norvegicus) (Q9R1A7 whole entry, looked up): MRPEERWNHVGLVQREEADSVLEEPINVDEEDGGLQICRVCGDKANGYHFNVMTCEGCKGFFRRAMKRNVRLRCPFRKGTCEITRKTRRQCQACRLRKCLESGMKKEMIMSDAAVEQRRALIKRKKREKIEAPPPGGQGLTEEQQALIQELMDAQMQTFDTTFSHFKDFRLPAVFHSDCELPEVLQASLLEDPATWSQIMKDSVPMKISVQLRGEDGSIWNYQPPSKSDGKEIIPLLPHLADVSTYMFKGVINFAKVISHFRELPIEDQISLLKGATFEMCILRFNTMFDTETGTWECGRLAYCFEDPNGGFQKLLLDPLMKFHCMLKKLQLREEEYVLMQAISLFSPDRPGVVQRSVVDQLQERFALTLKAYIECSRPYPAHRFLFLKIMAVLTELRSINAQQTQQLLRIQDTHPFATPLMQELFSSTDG

Work on `O=C1Nc2ccc(Cl)cc2C(c2ccccc2)=NC1O` (stereo not drawn) yielded an activity, negative = cell killing [1, 4] of -7.13%, an activity, negative = cell killing [1, 5] of -25.5% and an activity, negative = cell killing ([1]; at 91.6 µM (top of the series), tumour line B) of -11.1%. For the same compound, the activity, negative = cell killing ([1]; at 91.6 µM (top of the series), tumour line D) was -11.5%, the Potency ([1]; tumour line A) was 39.8 µM (active) and the Potency (astro) was “inactive”.
In the case of `C[C@H](N)C(=O)c1ccccc1`, the Potency (Es-2) is reported as “inactive”, the outcome (Hek293T) is reported as “inactive” and the outcome (JEG-3) is reported as “inactive”. For the same compound, the Potency (PA-1) was “inactive”, the outcome (SKOV3) was “inactive” and the Potency (Tov-21-G) was “inactive”. The Potency (Tov112D) was “inactive”, the activity, negative = cell killing [1, 4] was -11.6% and the activity, negative = cell killing [1, 5] was -9.76%. The activity, negative = cell killing ([1]; at 108 µM (top of the series), tumour line B) was -16.2%, the activity, negative = cell killing ([1]; at 108 µM (top of the series), tumour line D) was -20.3% and the Potency (astro) was “inactive”.
With `CCN(CCO)CCn1c(Cc2ccccc2)nc2c1c(=O)n(C)c(=O)n2C` the Potency (Es-2) was “inactive”, the Potency (HeLa) was “inactive” and the outcome (Hek293T) was “inactive”. For the same compound, the outcome (JEG-3) was “inactive”, the Potency (PA-1) was “inactive” and the Potency (Tov-21-G) was “inactive”. The Potency (Tov112D) was “inactive”, the activity, negative = cell killing [1, 4] was -6.5% and the activity, negative = cell killing [1, 5] was -3.15%.
For `C[C@]12CC[C@@H]3c4ccc(OC(=O)N(CCCl)CCCl)cc4CC[C@H]3[C@@H]1CC[C@@H]2O`, the Potency (HeLa) was 35.5 µM (active), the activity, negative = cell killing [1, 4] was -7.93% and the activity, negative = cell killing [1, 5] was -5.83%. It also gave an activity, negative = cell killing [1, 6] of -29.8%.
For `CC(C)C[C@H](CN)CC(=O)O`, the activity, negative = cell killing [1, 4] was 2.42%, the activity, negative = cell killing [1, 5] was -14.3% and the activity, negative = cell killing [1, 6] was -19.6%. For the same compound, the Potency (astro) was “inactive”.
In the case of `CN1C(=O)CC(=O)N(c2ccccc2)c2cc(Cl)ccc21`, the activity, negative = cell killing [1, 4] is reported as -10.8%, the activity, negative = cell killing [1, 5] is reported as -2.22% and the activity, negative = cell killing [1, 6] is reported as -21.5%.
In the case of `COC1CC(=C(c2cccs2)c2cccs2)C[N+](C)(C)C1` (stereo not drawn), the Potency (Es-2) is reported as “inactive”, the outcome (Hek293T) is reported as “inactive” and the outcome (JEG-3) is reported as “inactive”. The Potency (OV90) was “inactive”, the outcome (SKOV3) was “inactive” and the Potency (Tov-21-G) was “inactive”. The Potency (Tov112D) was “inactive”.
In the case of `CCCC(C)(COC(N)=O)COC(N)=O`, the activity, negative = cell killing [1, 4] is reported as 0.449%, the activity, negative = cell killing [1, 5] is reported as -14.8% and the activity, negative = cell killing [1, 6] is reported as -19.1%. The Potency (astro) was “inactive” and the max response [2] was 3.06% and 3.91%.
With `COC(=O)C(c1ccccc1)C1CCCCN1` (stereo not drawn) the activity, negative = cell killing [1, 4] was -10.4%, the activity, negative = cell killing [1, 5] was 3.11% and the activity, negative = cell killing [1, 6] was -16.7%. For the same compound, the Potency (astro) was “inactive”, the max response [2] was 1.26% and 1.36% and the outcome [3] was “inactive”.
For `CC(C(=O)c1ccccc1)N(C)C` (stereo not drawn), the Potency (Es-2) was “inactive”, the Potency (HeLa) was “inactive” and the outcome (JEG-3) was “inactive”. For the same compound, the Potency (OV90) was “inactive”, the Potency (PA-1) was “inactive” and the outcome (SKOV3) was “inactive”. The Potency (Tov-21-G) was “inactive” and the Potency (Tov112D) was “inactive”.
Work on `O=C1Nc2ccc(Cl)cc2C(c2ccccc2Cl)=NC1O` (stereo not drawn) yielded an activity, negative = cell killing [1, 4] of 0.661%, an activity, negative = cell killing [1, 5] of -9.55% and an activity, negative = cell killing [1, 6] of -25.3%. For the same compound, the Potency (astro) was “inactive”.
With `COc1ccc2c(c1)C13CCCC[C@@H]1C(C2)N(C)CC3` (stereo partly drawn) the activity, negative = cell killing [1, 4] was -6.27%, the activity, negative = cell killing [1, 5] was -5.01% and the Potency ([1]; tumour line A) was 35.5 µM (active).
With `CC(C)=CC1C(C(=O)OCN2C(=O)C3=C(CCCC3)C2=O)C1(C)C` (stereo not drawn) the Potency (Es-2) was “inactive”, the Potency (HeLa) was “inactive” and the outcome (JEG-3) was “inactive”. For the same compound, the Potency (OV90) was “inactive”, the Potency (PA-1) was “inactive” and the Potency (Tov-21-G) was “inactive”. The Potency (Tov112D) was “inactive”, the activity, negative = cell killing [1, 4] was -18.8% and the activity, negative = cell killing [1, 5] was -12.7%. For the same compound, the Potency (astro) was “inactive”.
For `O=C(O)c1ccc(=O)[nH]c1`, the Potency (Es-2) was “inactive”, the Potency (HeLa) was “inactive” and the outcome (Hek293T) was “inactive”. For the same compound, the Potency (OV90) was “inactive”, the Potency (PA-1) was “inactive” and the Potency (Tov-21-G) was “inactive”. For the same compound, the Potency (Tov112D) was “inactive”.
